Bioassay records (PubChem BioAssay)
Sampled rows, rich in hits. Any-hit rate of the full collection: about 19%.
HT1080 IDH1KD tx – qHTS for induction of synthetic lethality in tumor cells producing 2HG: qHTS for the HT-1080-IDH1KD cell line | HT-1080 IDH1 knockdown viability, ATP luminescence, 48 h | Potency, µM (series often up to 46.1 µM), actives largely listed as cytotoxic | 2% of 360,000 active | AID 686971, 2013
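CellTiter-Glo luminescence after 48 h compound exposure at 37 degrees C of IDH1-knockdown HT-1080 cells in 5% FBS RPMI. %Activity scaled between DMSO wells and cell-free media wells, with curves fitted and assigned curve classes.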
IL-1B inflam inh – qHTS for Inhibitors of Inflammasome Signaling: IL-1-beta AlphaLISA Primary Screen. THP-1 LPS/ATP IL-1B secretion, AlphaLISA, 16 h; active compounds read low. 4.7% of 360,000 active. activity change, % at 57.5 µM; in the data active = activity change below about -50%; inconclusive = mostly about -30% to -49%
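Secreted IL-1B measured by AlphaLISA bead assay after 16 h compound exposure of THP-1 cells; compounds (final up to 57.5 uM) added 1 h before LPS (250 ng/mL) and ATP (1.25 mM) stimulation; lower signal means less secretion.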
ELG1 DNA repair – qHTS screen for small molecules that inhibit ELG1-dependent DNA repair in human embryonic kidney (HEK293T) cells expressing luciferase-tagged ELG1; HEK293T ELG1-luciferase reporter, luminescence, 16 h; DNA damage induced by 5-fluorouridine; Potency, µM (top dose mostly 46.1 µM), hits mostly inhibitors; 2.3% of 330,000 active; AID 504467, 2011; also: nearly all actives have a fitted effect of over 55% in size
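5-Fluorouridine DNA damage + compound/DMSO, 2,000 cells/well, 16 h, 37 °C/5% CO2. ONE-Glo, 30 min RT, luminescence. Readout = decrease in reporter signal.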
HT1080-NT tox – qHTS for induction of synthetic lethality in tumor cells producing 2HG: qHTS for the HT-1080-NT fibrosarcoma cell line; 1.6% of 360,000 active; AID 686970, 2013; Potency, µM (titrated, usually from 46.1 µM), hits mostly cytotoxic; HT-1080-NT fibrosarcoma viability, CellTiter-Glo ATP luminescence, 48 h;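 also: NT is the 2HG producing partner of a matched IDH1 knockdown line; nearly all actives have a fitted effect of over 55% in size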
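Viability of the 2HG-overproducing fibrosarcoma line after 48 hours of compound exposure at 37 degrees C was determined by luminescence with CellTiter-Glo, and concentration-effect curves were then fitted and categorized.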
DT40 TDP1 no CPT – qHTS for Inhibitors of human tyrosyl-DNA phosphodiesterase 1 (TDP1): qHTS in cells in absence of CPT | DT40 Tdp1-/- hTDP1 cells, no CPT, ATP luminescence, 48 h | Potency, µM (series often up to 46.2 µM), usual class: inhibitors | 15% of 420,000 active | AID 686978, 2013; also: nearly all actives have a fitted effect of over 55% in size
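Compound effects on proliferation are scored in DT40 Tdp1-/-;hTDP1 cells in the absence of CPT. ATP levels (CellTiter-Glo luminescence) are recorded after a ≥48 hr, 37 °C incubation.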
TDP1 cell CPT – qHTS for Inhibitors of human tyrosyl-DNA phosphodiesterase 1 (TDP1): qHTS in cells in presence of CPT | 12% of 420,000 active | chicken DT40 Tdp1-/-;hTDP1 cells + 20 nM CPT, ATP luminescence, 48 h | Potency, µM (highest dose often 46.2 µM), hits mostly inhibitors | AID 686979, 2013; also: nearly all actives have a fitted effect of over 55% in size
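Chicken DT40 Tdp1-/- cells complemented with human TDP1, 400 cells/well, exposed to compounds plus 20 nM camptothecin for at least 48 h at 37 C; viability read as ATP content by CellTiter-Glo luminescence.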
Hits are given with their value; . = inactive; ? = inconclusive; / = no result given; [ ] = another dose, or the depositor's remark. Unless noted, calls follow the shape of the dose curve; as a rule, active = well fitted curve in the direction sought with a large enough effect; inconclusive = small, poorly fitted or top-dose-only effect, or another doubt; inactive = no such curve, though single readings can be large; an effect the other way counts as inactive or inconclusive.

SMILES | HT1080 IDH1KD tx | IL-1B inflam inh | ELG1 DNA repair | HT1080-NT tox | DT40 TDP1 no CPT | TDP1 cell CPT
COc1cc(C(=O)Nc2ccc(NC(C)=O)cc2)ccc1OCc1ccccc1 | . | . | . | . | . | ?
COc1ccc(Cl)cc1NC(=S)N1CCCC1 | . | . | . | . | . | .
COc1cccc(CN2CCN(Cc3cccc(Oc4ccccc4)c3)CC2)c1OC | . | . | . | . | . | ?
CCC(C)NCC(=O)Nc1ccc(-c2nc3cc(NC(=O)CNC(C)CC)ccc3o2)cc1 (stereo unspecified) | . | . | . | . | 7.3µM | 6.5µM
COc1ccc(C(C(=O)Nc2c(C)cccc2C)N2CCN(C)CC2)cc1 (stereo unspecified) | . | . | / | . | . | .
COc1cc(NC(=O)N2CCc3nc(NCc4cccc(Oc5ccccc5)c4)ncc3C2)cc(OC)c1OC | ? | . | / | ? | ? | ?
Cn1c(=O)n(-c2ccc(C(C)(C)C#N)cc2)c2c3cc(-c4cnc5ccccc5c4)ccc3ncc21 | / | / | / | / | 0.05µM | 0.25µM
CC(C)=CCC/C(C)=C/CNC(=O)C[C@H]1C[C@H](C(=O)N2CCOCC2)[C@@]2(C)c3[nH]c4cc(-c5ccco5)ccc4c3CCN2C1=O | ? | ? | ? | ? | 13µM | 21µM
COc1cccc(CNC(=O)c2ccc3c(=O)n4nc(Nc5ccccc5)sc4nc3c2)c1 | / | / | / | / | ? | 8.2µM
NC(=S)N/N=C\c1ccccc1OCc1ccccc1 | . | . | . | . | ? | 29.1µM
CCn1c(Cn2nnc(-c3ccccc3)n2)nnc1SCc1ccc(Cl)c(Cl)c1 | ? | . | ? | ? | 23µM | 21µM
COc1ccc(-c2cc(C(C)=O)c(C)n2CCC(=O)Nc2cc(C)ccc2OC)cc1 | / | / | / | / | 18µM | 16µM
CC(C(=O)NCc1ccco1)n1cc([N+](=O)[O-])cn1 (stereo unspecified) | . | . | . | . | . | .
CCOC(=O)[C@@H]1[C@H]2COc3cc(OC)ccc3[C@@H]2N2C(=O)N(c3ccc(F)cc3)C(=O)[C@@]12C | . | . | ? | ? | . | .
CCCn1nc(C(=O)OCC(=O)c2ccccc2)c2ccccc2c1=O | . | . | . | ? | . | .
COC(=O)CCN(c1ccccc1)S(=O)(=O)c1cc(-c2cc(C)no2)ccc1C | . | . | . | . | ? | .
CCCCOc1ccc(/C=C/C(=O)N(CC)CC(=O)Nc2ccc3c(c2)OCCO3)cc1OC | . | ? | 18µM | . | . | ?
CCN(CC)S(=O)(=O)c1ccc(OC)c(NC(=O)/C=C/c2ccco2)c1 | . | . | 23µM | . | . | ?
Cc1ccc2c(c1)CN(CCNC(=O)C(C)Oc1ccccc1)CC(C)O2 (stereo unspecified) | / | / | / | / | . | .[9.04 µM]
CCCn1nc(C(=O)Nc2ccc(S(=O)(=O)Nc3nccs3)cc2)c2ccccc2c1=O | . | . | . | . | . | .
Cc1c(NC(=O)c2ccc(NS(=O)(=O)c3ccc(F)c(F)c3)cc2)c(=O)n(-c2ccccc2)n1C | . | . | . | . | . | .
Cc1ccc(C)c(NC(=S)NC(NC(=O)Cc2cccc3ccccc23)C(Cl)(Cl)Cl)c1 (stereo unspecified) | ? | ? | ? | . | 6.5µM | 8.2µM
Cc1cc(C(=O)NCC2CCC3(CCN(Cc4ccc(-c5ccccc5)cc4)CC3)O2)n(C)n1 (stereo unspecified) | / | / | / | / | 4.6µM | ?
O=C(NCCN1CCOCC1)c1ccccc1N1C(=O)[C@@H]2Cc3c([nH]c4ccccc34)C(c3ccccc3)N2C1=O (stereo partly specified) | . | . | ? | . | ? | ?
O=Cc1c[nH]c2ccc(S(=O)(=O)N3CCCCC3)cc12 | . | . | / | . | . | .
SMILES | HT1080 IDH1KD tx | IL-1B inflam inh | ELG1 DNA repair | HT1080-NT tox | DT40 TDP1 no CPT | TDP1 cell CPT
COc1ccc(-c2cc(C(C)=O)c(C)n2CCC(=O)Nc2ccc(C(F)(F)F)cc2)cc1 | / | / | / | / | 13µM | 12µM
Cc1ccc(NC(=O)c2cc(C)nc3ccccc23)cc1 | . | . | . | . | . | .
CCOc1ccc(NC(=O)CSc2oc(-c3cccs3)nc2S(=O)(=O)c2ccc(C)cc2)cc1 | / | / | / | / | 3.26µM | 11.6µM
COC(=O)c1sccc1S(=O)(=O)Nc1ccc(C(O)(C(F)(F)F)C(F)(F)F)cc1 | ? | . | / | ? | 21µM | 18µM
Cc1cc(C)c2nc(NNC(=O)c3ccc(S(=O)(=O)N4CCCCC4)cc3)sc2c1 | ? | . | . | ? | 3.3µM | 4.6µM
NC1(C#Cc2ccc3oc(=O)c(-n4cc(-c5ccsc5)nn4)cc3c2)CCCCC1 | . | -99 | . | . | 8.2µM | 8.2µM
COc1ccc(-n2cc(-c3ccc(OC(F)F)cc3)[n+]3c2CCCCC3)cc1 | . | ? | 5.17µM | . | 0.82µM | 1.3µM
CCC(=O)N1CCN(c2ccc(NC(=O)c3cc4ccccc4o3)cc2Cl)CC1 | 16µM | -115 | 5.8µM | ? | 13µM | 9.2µM
Cc1nc2ncccn2c1-c1csc(Nc2ccccc2)n1 | . | . | ? | . | 18µM | 16µM
O=C(NCc1ccccc1)c1onc(CSc2ccc(Cl)cc2)c1C(=O)NCc1ccccc1 | . | . | . | . | ? | ?
Cc1nc(NCc2ccco2)c2oc3ccccc3c2n1 | . | . | ? | . | 10µM | ?
C=CCOc1ccccc1CN1CCCC(CCC(=O)N(C)CCc2ccccn2)C1 (stereo unspecified) | . | . | . | . | . | .
O=C(NN=Cc1cccc2ccccc12)C(=O)NN=Cc1cccc2ccccc12 | . | . | / | . | 14.6µM | ?
COc1cccc(CNC(=O)CCc2nnc3n(CC(C)C)c(=O)c4ccccc4n23)c1 | / | / | / | / | . | .
Cc1ccc(OCCNS(=O)(=O)c2ccc(N3CCCC3=O)cc2)cc1C | . | . | ? | ? | 6.5µM | 6.5µM
Cc1cccc(N2CCN(C(=O)C3CCCN(S(=O)(=O)c4ccc5c(c4)oc(=O)n5C)C3)CC2)c1C (stereo unspecified) | / | / | / | / | 3.7µM | 7.3µM
O=C(c1ccc(Cl)c([N+](=O)[O-])c1)N(Cc1ccc(Cl)cc1)C1CCS(=O)(=O)C1 (stereo unspecified) | ? | -88 | . | ? | 23µM | ?
COc1ccc(NC(=O)c2ccc([N+](=O)[O-])cc2[N+](=O)[O-])c(OC)c1 | . | . | . | . | . | .
Cc1cccc(OCC(=O)Nc2cc(S(=O)(=O)N3CCOCC3)ccc2N2CCCC2)c1C | . | -81 | ? | . | 16µM | ?
COc1ccc(C=O)cc1Cn1ccnc1C | . | . | . | . | . | .
CCOc1ccccc1NC(=O)C1CCCN(S(=O)(=O)c2ccc3c(c2)CCCN3C(C)=O)C1 (stereo unspecified) | . | . | / | . | 15µM | 26µM
O=C(Nc1ccc(N2CCOCC2)c(Cl)c1)c1ccccc1F | . | / | ? | . | . | .
CC(C)NC(=O)N1CCCC2(CCN(C(=O)c3ccncc3)CC2)C1 | / | / | / | / | . | .
Cc1ccc(NC(=O)CN2CCCC2c2cccn2C)c(Br)c1 (stereo unspecified) | . | . | ? | . | 15µM | ?
CCC(=O)Nc1nnc(SCC(=O)Nc2ccc3c(c2)OCCO3)s1 | ? | . | . | . | ? | 14.6µM
